Reference: PMC7862700, “An all-to-all approach to the identification of sequence-specific readers for epigenetic DNA modifications on cytosine”

Experiments:
Assay in all cases: DAPPL (digital affinity profiling via proximity ligation, sequencing); 10 mM Tris-HCl pH 7.5, 50 mM NaCl, 1 mM DTT, 4% glycerol, room temperature, 30 min; GST-TFs on glutathione beads, 16-mer random dsDNA library, 0.1% formaldehyde crosslink after washing; high values mean tight binding
Settings in all cases: protein: recombinant; tags: N-terminal GST; dsDNA, one strand shown
FLI1 = biological target: T1, FLI1 (Homo sapiens, UniProt Q01543 1-452)
T1 sequence: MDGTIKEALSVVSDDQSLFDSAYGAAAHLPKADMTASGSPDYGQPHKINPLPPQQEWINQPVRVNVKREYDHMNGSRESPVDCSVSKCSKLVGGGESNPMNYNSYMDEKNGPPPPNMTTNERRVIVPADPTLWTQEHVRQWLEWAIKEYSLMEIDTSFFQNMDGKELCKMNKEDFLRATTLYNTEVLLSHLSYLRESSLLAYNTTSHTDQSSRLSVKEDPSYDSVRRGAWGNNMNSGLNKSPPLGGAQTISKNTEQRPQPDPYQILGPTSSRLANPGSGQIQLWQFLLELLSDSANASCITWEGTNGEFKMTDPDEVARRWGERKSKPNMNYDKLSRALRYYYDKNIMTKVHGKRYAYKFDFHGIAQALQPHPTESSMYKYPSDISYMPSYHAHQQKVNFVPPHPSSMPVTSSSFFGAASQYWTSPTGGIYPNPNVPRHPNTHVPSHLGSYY
Procedure, shortened: (§1)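 Human transcription factors fused to GST were expressed in yeast, captured on glutathione beads, given DNA barcodes and pooled with a GST-only negative control. Pools were incubated with 200 nmole of a 16-mer random double-stranded DNA library in Tris/NaCl/DTT/glycerol buffer at room temperature for 30 min. They were then washed, crosslinked with 0.1% formaldehyde, proximity-ligated (BsaI/T4 ligase, 1 h, 37 °C), PCR-amplified and sequenced on an Illumina NextSeq500. Binding signal is each 6-mer's read frequency for a factor divided by its frequency for the GST control.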

ELK1 = biological target: T2, ELK1 (Homo sapiens, UniProt P19419 1-428)
T2 sequence: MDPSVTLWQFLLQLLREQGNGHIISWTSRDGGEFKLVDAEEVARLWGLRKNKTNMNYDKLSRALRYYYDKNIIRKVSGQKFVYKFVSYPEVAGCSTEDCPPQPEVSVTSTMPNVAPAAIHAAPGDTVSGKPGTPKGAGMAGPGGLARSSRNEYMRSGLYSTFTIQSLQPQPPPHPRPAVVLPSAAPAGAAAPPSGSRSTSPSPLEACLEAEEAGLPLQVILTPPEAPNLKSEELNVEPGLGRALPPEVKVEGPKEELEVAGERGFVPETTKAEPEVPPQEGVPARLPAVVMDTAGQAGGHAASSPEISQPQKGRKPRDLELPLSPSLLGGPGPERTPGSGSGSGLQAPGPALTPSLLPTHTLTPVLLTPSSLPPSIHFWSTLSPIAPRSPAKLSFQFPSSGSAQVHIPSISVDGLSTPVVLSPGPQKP
Procedure, shortened: as §1

GABPA = biological target: T3, GABPA (Homo sapiens, UniProt Q06546 1-454)
T3 sequence: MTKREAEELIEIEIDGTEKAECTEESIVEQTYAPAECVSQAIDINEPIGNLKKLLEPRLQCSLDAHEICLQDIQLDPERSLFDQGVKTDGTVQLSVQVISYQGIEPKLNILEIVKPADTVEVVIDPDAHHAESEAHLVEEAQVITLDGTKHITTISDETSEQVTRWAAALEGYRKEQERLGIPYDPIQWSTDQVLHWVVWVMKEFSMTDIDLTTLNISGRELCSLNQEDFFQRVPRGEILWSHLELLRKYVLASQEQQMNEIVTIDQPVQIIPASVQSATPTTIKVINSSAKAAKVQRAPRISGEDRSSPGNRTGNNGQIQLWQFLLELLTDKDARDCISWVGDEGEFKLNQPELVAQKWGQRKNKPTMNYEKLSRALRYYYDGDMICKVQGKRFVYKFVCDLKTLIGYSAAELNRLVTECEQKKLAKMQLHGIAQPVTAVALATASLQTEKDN
Procedure, shortened: as §1

ERG = biological target: T4, ERG (Homo sapiens, UniProt P11308 1-479)
T4 sequence: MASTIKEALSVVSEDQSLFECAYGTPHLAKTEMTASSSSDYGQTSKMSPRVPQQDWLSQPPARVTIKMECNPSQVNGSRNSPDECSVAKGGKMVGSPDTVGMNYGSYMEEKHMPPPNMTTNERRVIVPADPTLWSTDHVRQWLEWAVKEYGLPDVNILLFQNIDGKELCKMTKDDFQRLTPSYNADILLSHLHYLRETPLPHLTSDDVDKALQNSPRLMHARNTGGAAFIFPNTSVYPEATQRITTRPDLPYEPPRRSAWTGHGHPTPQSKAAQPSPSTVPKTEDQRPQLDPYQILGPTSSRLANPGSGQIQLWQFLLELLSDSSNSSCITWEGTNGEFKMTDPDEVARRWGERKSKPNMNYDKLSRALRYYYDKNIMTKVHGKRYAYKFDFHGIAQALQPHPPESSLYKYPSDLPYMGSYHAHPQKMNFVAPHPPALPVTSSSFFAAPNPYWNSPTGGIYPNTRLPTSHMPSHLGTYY
Procedure, shortened: as §1

ELF1 = ELF1 (Homo sapiens, UniProt P32519 1-619)
Procedure, shortened: as §1

EHF = biological target: T5, EHF (Homo sapiens, UniProt Q9NZC4 1-300)
T5 sequence: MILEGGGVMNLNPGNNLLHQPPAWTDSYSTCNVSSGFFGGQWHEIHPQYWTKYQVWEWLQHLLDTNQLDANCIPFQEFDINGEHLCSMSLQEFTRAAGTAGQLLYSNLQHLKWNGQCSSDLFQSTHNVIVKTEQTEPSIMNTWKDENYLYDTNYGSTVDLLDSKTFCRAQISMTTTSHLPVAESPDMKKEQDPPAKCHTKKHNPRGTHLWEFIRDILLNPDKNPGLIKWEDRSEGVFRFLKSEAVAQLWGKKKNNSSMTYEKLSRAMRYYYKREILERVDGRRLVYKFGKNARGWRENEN
Procedure, shortened: as §1

SPI1 = SPI1 (Homo sapiens, UniProt P17947 1-270)
Procedure, shortened: as §1

SPIB = SPIB (Homo sapiens, UniProt Q01892 1-262)
Procedure, shortened: as §1

ELK3 = biological target: T6, ELK3 (Homo sapiens, UniProt P41970 1-407)
T6 sequence: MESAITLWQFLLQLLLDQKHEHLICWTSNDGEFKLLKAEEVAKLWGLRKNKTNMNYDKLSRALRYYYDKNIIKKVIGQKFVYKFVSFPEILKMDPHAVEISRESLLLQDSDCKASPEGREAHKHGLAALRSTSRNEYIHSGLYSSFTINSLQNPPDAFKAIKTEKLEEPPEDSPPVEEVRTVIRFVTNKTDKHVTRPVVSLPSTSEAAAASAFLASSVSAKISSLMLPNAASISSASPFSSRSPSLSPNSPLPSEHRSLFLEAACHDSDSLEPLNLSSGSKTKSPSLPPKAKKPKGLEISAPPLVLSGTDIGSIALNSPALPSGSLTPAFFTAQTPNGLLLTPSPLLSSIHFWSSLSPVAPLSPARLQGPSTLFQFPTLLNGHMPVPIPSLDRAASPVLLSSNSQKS
Procedure, shortened: as §1

ELF1, sequence (P32519 whole entry): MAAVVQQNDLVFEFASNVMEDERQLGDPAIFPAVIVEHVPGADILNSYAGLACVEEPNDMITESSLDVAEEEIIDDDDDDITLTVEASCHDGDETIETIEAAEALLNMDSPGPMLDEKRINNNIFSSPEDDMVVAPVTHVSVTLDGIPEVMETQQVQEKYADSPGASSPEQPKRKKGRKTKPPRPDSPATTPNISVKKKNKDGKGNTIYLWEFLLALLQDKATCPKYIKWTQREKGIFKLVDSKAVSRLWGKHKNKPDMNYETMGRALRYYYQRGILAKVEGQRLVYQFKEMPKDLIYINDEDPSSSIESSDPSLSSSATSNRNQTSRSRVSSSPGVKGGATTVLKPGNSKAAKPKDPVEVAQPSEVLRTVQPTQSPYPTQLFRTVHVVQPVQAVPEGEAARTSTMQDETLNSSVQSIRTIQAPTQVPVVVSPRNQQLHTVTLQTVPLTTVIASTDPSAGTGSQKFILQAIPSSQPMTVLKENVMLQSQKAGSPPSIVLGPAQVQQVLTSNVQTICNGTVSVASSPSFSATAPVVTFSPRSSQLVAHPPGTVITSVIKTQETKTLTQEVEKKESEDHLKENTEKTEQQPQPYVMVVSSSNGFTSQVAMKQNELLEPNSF
SPIB, sequence (Q01892 whole entry): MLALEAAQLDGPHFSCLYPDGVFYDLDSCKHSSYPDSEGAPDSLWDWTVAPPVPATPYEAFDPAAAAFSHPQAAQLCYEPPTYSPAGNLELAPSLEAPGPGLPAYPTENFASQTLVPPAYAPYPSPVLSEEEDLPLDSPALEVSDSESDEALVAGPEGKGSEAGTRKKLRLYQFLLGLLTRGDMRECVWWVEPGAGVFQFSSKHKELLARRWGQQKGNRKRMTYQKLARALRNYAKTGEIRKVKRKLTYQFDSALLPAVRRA

TATATG
binding signal (FLI1): 1.28 fold enrichment (6-mer frequency, TF over GST control)
binding signal (ELK1): 1.38 fold enrichment (6-mer frequency, TF over GST control)
binding signal (GABPA): 1.3 fold enrichment (6-mer frequency, TF over GST control)
binding signal (ERG): 1.36 fold enrichment (6-mer frequency, TF over GST control)
binding signal (ELF1): 1.43 fold enrichment (6-mer frequency, TF over GST control)
binding signal (EHF): 1.34 fold enrichment (6-mer frequency, TF over GST control)
binding signal (SPI1): 1.41 fold enrichment (6-mer frequency, TF over GST control)
binding signal (SPIB): 1.36 fold enrichment (6-mer frequency, TF over GST control)
binding signal (ELK3): 1.38 fold enrichment (6-mer frequency, TF over GST control)

CCGTCA
binding signal (FLI1): 1.24 fold enrichment (6-mer frequency, TF over GST control)
binding signal (ELK1): 1.3 fold enrichment (6-mer frequency, TF over GST control)
binding signal (GABPA): 1.19 fold enrichment (6-mer frequency, TF over GST control)
binding signal (ERG): 1.31 fold enrichment (6-mer frequency, TF over GST control)
binding signal (ELF1): 1.28 fold enrichment (6-mer frequency, TF over GST control)
binding signal (EHF): 1.16 fold enrichment (6-mer frequency, TF over GST control)
binding signal (SPI1): 1.18 fold enrichment (6-mer frequency, TF over GST control)
binding signal (SPIB): 1.2 fold enrichment (6-mer frequency, TF over GST control)
binding signal (ELK3): 1.15 fold enrichment (6-mer frequency, TF over GST control)

CTGCCG
binding signal (FLI1): 1.28 fold enrichment (6-mer frequency, TF over GST control)
binding signal (ELK1): 1.45 fold enrichment (6-mer frequency, TF over GST control)
binding signal (GABPA): 1.36 fold enrichment (6-mer frequency, TF over GST control)
binding signal (ERG): 1.26 fold enrichment (6-mer frequency, TF over GST control)
binding signal (ELF1): 1.34 fold enrichment (6-mer frequency, TF over GST control)
binding signal (EHF): 1.39 fold enrichment (6-mer frequency, TF over GST control)
binding signal (SPI1): 1.22 fold enrichment (6-mer frequency, TF over GST control)
binding signal (SPIB): 1.41 fold enrichment (6-mer frequency, TF over GST control)
binding signal (ELK3): 1.27 fold enrichment (6-mer frequency, TF over GST control)

TGATGA
binding signal (FLI1): 1.38 fold enrichment (6-mer frequency, TF over GST control)
binding signal (ELK1): 1.39 fold enrichment (6-mer frequency, TF over GST control)
binding signal (GABPA): 1.46 fold enrichment (6-mer frequency, TF over GST control)
binding signal (ERG): 1.28 fold enrichment (6-mer frequency, TF over GST control)
binding signal (ELF1): 1.35 fold enrichment (6-mer frequency, TF over GST control)
binding signal (EHF): 1.32 fold enrichment (6-mer frequency, TF over GST control)
binding signal (SPI1): 1.2 fold enrichment (6-mer frequency, TF over GST control)
binding signal (SPIB): 1.33 fold enrichment (6-mer frequency, TF over GST control)
binding signal (ELK3): 1.28 fold enrichment (6-mer frequency, TF over GST control)

ATGGGT
binding signal (FLI1): 1.39 fold enrichment (6-mer frequency, TF over GST control)
binding signal (ELK1): 1.37 fold enrichment (6-mer frequency, TF over GST control)
binding signal (GABPA): 1.28 fold enrichment (6-mer frequency, TF over GST control)
binding signal (ERG): 1.43 fold enrichment (6-mer frequency, TF over GST control)
binding signal (ELF1): 1.3 fold enrichment (6-mer frequency, TF over GST control)
binding signal (EHF): 1.46 fold enrichment (6-mer frequency, TF over GST control)
binding signal (SPI1): 1.21 fold enrichment (6-mer frequency, TF over GST control)
binding signal (SPIB): 1.29 fold enrichment (6-mer frequency, TF over GST control)
binding signal (ELK3): 1.44 fold enrichment (6-mer frequency, TF over GST control)

TTGCGT
binding signal (FLI1): 1.05 fold enrichment (6-mer frequency, TF over GST control)
binding signal (ELK1): 1.14 fold enrichment (6-mer frequency, TF over GST control)
binding signal (GABPA): 1.12 fold enrichment (6-mer frequency, TF over GST control)
binding signal (ERG): 1.03 fold enrichment (6-mer frequency, TF over GST control)
binding signal (ELF1): 1.11 fold enrichment (6-mer frequency, TF over GST control)
binding signal (EHF): 1.01 fold enrichment (6-mer frequency, TF over GST control)
binding signal (SPI1): 1.11 fold enrichment (6-mer frequency, TF over GST control)
binding signal (SPIB): 1.11 fold enrichment (6-mer frequency, TF over GST control)
binding signal (ELK3): 1.13 fold enrichment (6-mer frequency, TF over GST control)

GAACAC
binding signal (FLI1): 1.25 fold enrichment (6-mer frequency, TF over GST control)
binding signal (ELK1): 1.19 fold enrichment (6-mer frequency, TF over GST control)
binding signal (GABPA): 1.13 fold enrichment (6-mer frequency, TF over GST control)
binding signal (ERG): 1.17 fold enrichment (6-mer frequency, TF over GST control)
binding signal (ELF1): 1.19 fold enrichment (6-mer frequency, TF over GST control)
binding signal (EHF): 1.12 fold enrichment (6-mer frequency, TF over GST control)
binding signal (SPI1): 1.16 fold enrichment (6-mer frequency, TF over GST control)
binding signal (SPIB): 1.2 fold enrichment (6-mer frequency, TF over GST control)
binding signal (ELK3): 1.08 fold enrichment (6-mer frequency, TF over GST control)
